Screens as filed in PubChem.
Hits are enriched below; roughly 2.6% of the tested compounds scored in any of these assays.
IDE cell activ – IDE (human) activation, cell-based | HEK cells, FAbeta-B cleavage, fluorescence polarization; 0% vehicle, 100% cell-free pure enzyme wells | activation, % at 5.96 µM | P14735 | AID 493087 | hit rate 0.073% among 340,000;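 active = activation above the mean of all tested compounds plus 3 SD, set per screening campaign, cut at about 17% in these data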
Target sequence (P14735 whole entry, looked up): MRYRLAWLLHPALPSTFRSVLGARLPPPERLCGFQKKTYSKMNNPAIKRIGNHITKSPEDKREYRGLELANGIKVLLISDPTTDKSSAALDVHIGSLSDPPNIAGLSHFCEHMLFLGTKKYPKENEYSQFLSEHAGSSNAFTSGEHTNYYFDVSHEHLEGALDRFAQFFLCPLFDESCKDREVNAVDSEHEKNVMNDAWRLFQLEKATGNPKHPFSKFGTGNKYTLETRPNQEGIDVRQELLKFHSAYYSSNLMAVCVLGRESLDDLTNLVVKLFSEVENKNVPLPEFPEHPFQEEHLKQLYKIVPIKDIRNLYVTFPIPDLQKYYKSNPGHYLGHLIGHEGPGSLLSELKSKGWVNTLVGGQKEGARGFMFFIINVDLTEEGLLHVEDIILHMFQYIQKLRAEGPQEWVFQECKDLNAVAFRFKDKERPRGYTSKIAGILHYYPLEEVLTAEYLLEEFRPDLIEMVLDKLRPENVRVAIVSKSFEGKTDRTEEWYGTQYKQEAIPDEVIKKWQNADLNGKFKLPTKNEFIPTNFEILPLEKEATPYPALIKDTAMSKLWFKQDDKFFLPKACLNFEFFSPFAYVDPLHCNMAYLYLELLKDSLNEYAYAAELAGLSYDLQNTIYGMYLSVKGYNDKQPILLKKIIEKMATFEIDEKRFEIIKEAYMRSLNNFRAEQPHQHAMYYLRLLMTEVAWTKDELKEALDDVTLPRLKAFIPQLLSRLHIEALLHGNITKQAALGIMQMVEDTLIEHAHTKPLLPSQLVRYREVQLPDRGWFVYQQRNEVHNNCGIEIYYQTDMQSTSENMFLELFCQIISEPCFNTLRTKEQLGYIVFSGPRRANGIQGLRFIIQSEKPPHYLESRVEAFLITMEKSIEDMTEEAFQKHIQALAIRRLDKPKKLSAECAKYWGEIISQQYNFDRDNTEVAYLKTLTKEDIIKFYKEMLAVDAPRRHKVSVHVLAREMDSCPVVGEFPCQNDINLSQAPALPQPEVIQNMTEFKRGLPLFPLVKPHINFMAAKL
CRFBP-R2 agonist – CRF-BP/CRF-R2 complex agonism. HEK293 CRF-R2/CRF-BP, calcium dye fluorescence (FLIPR); percent of saturating CRF peptide response. activation, % at 13.2 µM. hit rate 0.46% among 350,000. AID 588473;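 active = activation of at least 50%, plus an integration ratio under a set limit after plate pattern correction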;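 also: plate controls were neutral control wells without compound for no effect and CRF at EC100 for full effect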
CRFR2-BP antag – CRF-BP/CRF-R2 complex antagonism. HEK293 CRF-R2/CRF-BP, CRF-induced calcium fluorescence. inhibition, % at 11.8 µM. hit rate 0.59% among 350,000;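 active = inhibition of the ligand-induced calcium signal above about 50% at the single tested concentration, limit read from the data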
IDE inh – inhibitors of human insulin-degrading enzyme in cells | P14735 | inhibition, % at 5.59 µM | HEK cells, FAbetaB cleavage, fluorescence polarization | hit rate 0.41% among 320,000;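 active = percent inhibition above the average of all tested compounds plus 3 SD, set per screening campaign, cut at about 16% in these data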;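 also: IDE supplied by intact live HEK cells; FP after avidin binding of uncleaved biotin substrate so inhibition keeps polarization high; 0% = DMSO wells and 100% = 60 µM reference IDE inhibitor Ii1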
TPT1 inhibitor – blocks Candida albicans tRNA 2'-phosphotransferase; recombinant caTPT1, FP RNA substrate dephosphorylation; inhibition, % at 5 µM; hit rate 0.81% among 300,000; AID 1962;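 active = inhibition above the mean of all tested compounds plus 3 SD, set per screening campaign, cut at about 24% in these data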;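 also: plate controls were DMSO alone for no effect and ferristatin control at 100 nM for full effect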
Myeloid diff 2 – promotes myeloid progenitor differentiation | ER-HoxA9 myeloid progenitors, lysozyme-GFP differentiation, flow cytometry | hit rate 1% among 360,000 | calls only at 10 µM;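 active = normalized GFP-positive differentiation at or above the plate's own cutoff, the solvent-only control mean plus 3 SD; inconclusive = no clear call, values can overlap the other calls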;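 also: cells exposed to compound for four days before flow analysis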
TPT1 inh confirm – confirmation of Candida albicans TPT1 inhibitors | recombinant caTPT1, fluorescence polarization, RNase T1 coupled | hit rate 74% among 2,400 | shares compounds with TPT1 inhibitor | inhibition, % at 5 µM;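 active = inhibition above the primary screen limit, the mean inhibition of all tested compounds plus 3 SD, cut at about 25% in these data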
RNase T1 inh – blocks Aspergillus oryzae RNase T1, a TPT1 counter-screen; shares compounds with TPT1 inhibitor; RNase T1 cleavage, fluorescence polarization, 1536-well; inhibition, % at 5 µM; hit rate 83% among 2,400; AID 2153;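 active = inhibition above the solvent-only control well mean plus 3 SD, limit set per screening run, cut at about 23% in these data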;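 also: plate controls were DMSO wells with enzyme for no effect and wells without RNase T1 for full effect; inhibitors block cleavage so intact labeled substrate keeps polarization high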
* marks the source's active call; other numbers are inactive results; i = inactive; ? = inconclusive; . = no result given; + = active, no number.

SMILES	IDE cell activ	CRFBP-R2 agonist	CRFR2-BP antag	IDE inh	TPT1 inhibitor	Myeloid diff 2	TPT1 inh confirm	RNase T1 inh
O=C(NC1CCSC1=O)c1cccc(Cl)c1 (stereo not given)	-1.9	-5.0	34.1	8.8	30.8*	i	5.7	7.9
O=C(NNC(=O)c1ccc(S(=O)(=O)N2CCCCC2)cc1)c1ccccc1	-2.5	-0.6	-21.1	0.8	-1.7	i	.	.
O=C(Nc1cccc(S(=O)(=O)N2CCCCC2)c1)C1CCCC1	2.6	0.2	-4.9	1.8	.	i	.	.
Cc1cc(C)cc(-n2cc[nH]c2=S)c1	-6.8	1.3	0.9	-10.5	3.3	i	.	.
COCCCn1c(N)c(-c2nc3ccccc3n2C)c2nc3ccccc3nc21	-2.0	92.3*	-179.8	8.6	46.0*	?	46.3*	58.8*
Cc1nnc(-c2cccc(Br)c2)c2cn(-c3cccc(Br)c3)nc12	1.1	-1.4	28.8	7.1	47.4*	i	79.3*	84.1*
COc1nc(N)c(S(=O)(=O)c2ccccc2)cc1C#N	3.2	-0.9	3.9	-0.9	29.8*	i	29.8*	40.9*
CC(C)(C)NC(=O)C1N(c2cccnc2)C(=O)C2C(C(=O)Nc3ccccc3F)C3(C)C=CC21O3 (stereo not given)	0.5	-3.1	1.2	4.0	73.0*	i	7.3	10.5
O=[N+]([O-])c1ccc(N=Nc2c(O)[nH]c3ccc(F)cc23)cc1	3.7	4.1	-13.4	1.4	4.7	i	.	.
COc1ccc(CN=Cc2[nH]c3ccc(Br)c(Cl)c3c2O)cc1	-3.0	15.8	-39.3	1.4	87.5*	i	135.8*	131.2*
COCCNC(=O)C1(C)CCCN(Cc2ccc(-n3ccnc3)cc2)C1 (stereo not given)	.	.	.	.	.	i	.	.
C/C(=N\NC(=O)c1c(C)nc2ccccn12)c1ccc(O)cc1O	1.8	27.7	-4.7	-6.2	35.0*	i	37.6*	41.3*
Cn1c(-c2c(N)n(CCc3ccccc3)c3nc4ccccc4nc23)nc2ccccc21	-0.9	51.1*	-155.0	1.8	37.8*	i	48.5*	60.0*
Cc1nn(CC(=O)c2ccc(Br)s2)c(C)c1[N+](=O)[O-]	-8.0	-5.5	-1.7	2.3	32.6*	i	49.4*	62.6*
O=C(/C=C/c1cn(CC(O)CN2CCCCC2)c2ccccc12)c1cccs1 (stereo not given)	-10.7	63.2*	-80.2	10.5	64.5*	+	65.2*	72.1*
CC(C)C[C@H]1COCCS(=O)(=O)N1Cc1ccc(Cl)c(Cl)c1	4.5	-2.4	-2.2	-0.1	-0.4	i	.	.
CCOC(=O)c1sc(NC(=O)c2cccc(S(=O)(=O)N(CC)CC)c2)cc1C	0.6	-0.6	0.7	3.8	-3.9	i	.	.
O=c1[nH]c2cc3c(cc2cc1CN(Cc1cccs1)Cc1nnnn1Cc1ccco1)OCCO3	-0.8	6.5	-13.0	10.5	30.9*	i	10.7	15.1
CCOc1ccc(S(=O)(=O)Nc2cc(NS(=O)(=O)c3ccc(OCC)cc3)cc(C(=O)O)c2)cc1	2.1	-0.7	-1.8	-2.1	.	i	.	.
Cc1cccnc1NC(=O)CNC(=O)c1sc2ccccc2c1Cl	-0.5	-1.2	3.5	4.4	.	i	.	.
CC1Nc2ncnc(N3CCc4ccccc4C3)c2N(Cc2ccc(Cl)cc2)C1=O (stereo not given)	-0.2	3.7	-8.0	2.3	11.6	i	.	.
Cc1nn(CC(=O)NCCCN2CCC(Cc3ccccc3)CC2)c(=O)c2cc(-c3ccccc3)nn12	-0.9	0.9	-7.4	-0.3	-2.9	i	.	.
O=[N+]([O-])c1nccn1C1C=CC(O)C(CO)O1 (stereo not given)	.	.	.	.	.	i	.	.
Cn1c(-c2c(N)n(C3CCCC3)c3nc4ccccc4nc23)nc2ccccc21	-0.8	27.2	-70.7	-3.5	38.6*	i	43.5*	51.0*
